DT40 TDP1 CPT: qHTS for Inhibitors of human tyrosyl-DNA phosphodiesterase 1 (TDP1): qHTS in cells in presence of CPT; Potency, µM (top dose mostly 46.2 µM), without a hit: at the highest dose activity change, negative = growth inhibition, hits mostly inhibitors; hit rate 12% among 420,000; chicken DT40 Tdp1-/-;hTDP1 cells + 20 nM CPT, ATP luminescence, 48 h; AID 686979, 2013; note: nearly all actives have a fitted effect of over 55% in size
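Chicken DT40 Tdp1-/- cells complemented with human TDP1, 400 cells/well, exposed to compounds plus 20 nM camptothecin for at least 48 h at 37 C; viability read as ATP content by CellTiter-Glo luminescence.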
RORgamma inh: qHTS for inhibitors of ROR gamma transcriptional activity. Nuclear receptor ROR-gamma (Mus musculus), P51450. Drosophila S2 Gal4-RORgamma UAS-luciferase reporter, 20 h. Potency, µM (top dose mostly 53.6 µM), for the others: at the highest dose activity change, negative = inhibition, usual class: inhibitors. hit rate 5.4% among 310,000. AID 2551, 2010; note: nearly all actives have a fitted effect of over 60% in size
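ROR gamma transcriptional activity was tracked as Gal4-UAS luciferase output in stably transfected Drosophila Schneider cells, with compound added 1 hr before 700 uM copper sulfate induction and a 20 hr ambient-temperature incubation.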
DT40 TDP1 no CPT: qHTS for Inhibitors of human tyrosyl-DNA phosphodiesterase 1 (TDP1): qHTS in cells in absence of CPT. Potency, µM (titrated, usually from 46.2 µM), without a hit: at the top dose activity change, negative = growth inhibition, most hits filed as inhibitors. DT40 Tdp1-/- hTDP1 cells, no CPT, ATP luminescence, 48 h. AID 686978, 2013. hit rate 15% among 420,000; note: nearly all actives have a fitted effect of over 55% in size
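Cells were dispensed at 400 per well, compounds added by pin tool, plates incubated ≥48 hr at 37 °C, then CellTiter-Glo added for 30 min at room temperature before luminescence reading. Line: DT40 Tdp1-/- complemented with hTDP1; camptothecin omitted.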
ELG1 DNA repair: qHTS screen for small molecules that inhibit ELG1-dependent DNA repair in human embryonic kidney (HEK293T) cells expressing luciferase-tagged ELG1; AID 504467, 2011; hit rate 2.3% among 330,000; HEK293T ELG1-luciferase reporter, luminescence, 16 h; DNA damage induced by 5-fluorouridine; Potency, µM (doses to about 46.1 µM), without a hit: top-dose activity change, negative = inhibition, actives largely listed as inhibitors; note: nearly all actives have a fitted effect of over 55% in size
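Quantitative HTS, concentration-response format. 2,000 cells/well co-treated with 5-fluorouridine and compound, 16 hr in 5% CO2 at 37 °C; ONE-Glo luminescence read after 30 min.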
ALOX12 inh: Primary qHTS assay for inhibitors of human arachidonate 12S-lipoxygenase (ALOX12): Round 2 | Polyunsaturated fatty acid lipoxygenase ALOX12 (Homo sapiens), P18054 | purified 12hLO, xylenol orange hydroperoxide absorbance | Potency, µM (top dose mostly 108 µM), without a hit: top-dose activity change, negative = inhibition, usual class: inhibitors | hit rate 1.1% among 580,000 | AID 1671190, 2021
Target sequence (P18054 whole entry, looked up): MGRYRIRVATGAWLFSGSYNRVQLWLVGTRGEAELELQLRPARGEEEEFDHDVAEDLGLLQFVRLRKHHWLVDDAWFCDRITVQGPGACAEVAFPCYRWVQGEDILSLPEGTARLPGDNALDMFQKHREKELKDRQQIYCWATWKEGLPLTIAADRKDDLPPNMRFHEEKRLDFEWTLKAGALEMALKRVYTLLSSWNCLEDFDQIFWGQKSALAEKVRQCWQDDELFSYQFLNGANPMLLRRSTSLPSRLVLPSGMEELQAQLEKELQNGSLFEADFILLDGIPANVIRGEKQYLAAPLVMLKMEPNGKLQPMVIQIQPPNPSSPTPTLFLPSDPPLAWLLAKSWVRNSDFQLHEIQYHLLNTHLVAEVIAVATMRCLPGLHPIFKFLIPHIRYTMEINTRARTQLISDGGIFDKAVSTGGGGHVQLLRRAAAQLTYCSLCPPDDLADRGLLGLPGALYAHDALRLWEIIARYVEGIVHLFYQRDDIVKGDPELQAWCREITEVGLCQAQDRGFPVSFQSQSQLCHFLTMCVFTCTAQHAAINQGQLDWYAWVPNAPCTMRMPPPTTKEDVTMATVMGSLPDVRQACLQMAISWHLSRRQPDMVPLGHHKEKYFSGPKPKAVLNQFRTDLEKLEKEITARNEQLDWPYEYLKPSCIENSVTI
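Purified human 12hLO (150 nM final) in 25 mM Hepes, 0.01% Triton X-100, pH 7.0 was preincubated 15 min at room temperature with compound. Then 40 uM arachidonic acid was added, 30 min. Hydroperoxide was read by Fe-XO absorbance ratio 573/405 nm.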
VP16 counter: VP16 counterscreen qHTS for inhibitors of ROR gamma transcriptional activity; Drosophila S2 Gal4-VP16 UAS-luciferase, luminescence, 20 h; hit rate 3.5% among 310,000; Potency, µM (series often up to 53.6 µM), inactives show at the highest dose activity, negative = inhibition, most hits filed as inhibitors; AID 2546, 2010;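 note: Gal4-VP16 expression switched on by copper sulfate through the metallothionein promoter; nearly all actives have a fitted effect of over 50% in size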
Active calls of the source: *; ? = inconclusive; / = no result given; [ ] = another dose, or the depositor's remark. A selection: hits, their analogues and other compounds. The true share with any hit is near 15%. Calls come from the whole dose curve; as a rule, active = well fitted curve in the direction sought with a large enough effect; inconclusive = small, poorly fitted or top-dose-only effect, or another doubt; inactive = no such curve, though single readings can be large; an effect the other way counts as inactive or inconclusive. % is set by controls: 0 for no effect and ±100 for the full control effect; potency is the fitted concentration of half-maximal effect.

SMILES	DT40 TDP1 CPT	RORgamma inh	DT40 TDP1 no CPT	ELG1 DNA repair	ALOX12 inh	VP16 counter
Cc1ccc(C(=O)N(Cc2cccnc2)Cc2cc3cc(C)ccc3n3nnnc23)cc1	18µM*	-15%	?	21µM*	-2%	2%
C=CCN(CC=C)C(=O)C1CCCN(C2CCN(C3Cc4ccccc4C3)CC2)C1 (configuration not stated)	/	/	/	/	-4%	/
CN(C(=O)Cc1ccccn1)C1CCc2ccccc21 (configuration not stated)	/	/	/	/	35%[176 µM]	/
O=C(O)C1CC(=O)N(c2ccc(S(=O)(=O)Nc3ccccc3F)cc2)C1 (configuration not stated)	/	/	/	/	-15%	/
CCOc1ccc(NC(=O)N(CCN(C)C)C(C)c2cccnc2)cc1 (configuration not stated)	5%	-7%	0%	-6%	0%	-7%
O=C1NCCCCCCN(Cc2ccncc2)[C@@H]2CN(C(=O)NCCc3ccccc3)CC[C@H]12	/	/	/	/	8%	/
N#Cc1ccccc1S(=O)(=O)N1CCN(c2nc(-c3cccs3)nc3ccccc23)CC1	16µM*	/	7.9µM*	/	/	/
CC(=O)Nc1ccc(NC(=O)c2c[nH]c3ccc(F)cc3c2=O)cc1	/	/	/	/	-4%	/
CCOCCCNc1nc(C(F)(F)F)nc2c1nnn2Cc1ccccc1Cl	18µM*	?	15µM*	18µM*	0%	-9%
O=C(NC1CCCCC1)C(c1cccs1)N(C(=O)Cc1c[nH]c2ccccc12)c1ccc(F)cc1 (configuration not stated)	?	7%	14%	-16%	-20%	-9%
COCC(=O)N(CCc1ccc(OC)c(OC)c1)Cc1cc2cc(C)ccc2nc1Cl	?	0%	?	16µM*	-43%	-3%[10 µM]
O=C(CSc1nc2ccccc2c(=O)n1-c1cccc(C(F)(F)F)c1)NC1CC1	18µM*	0%	?	-19%	-17%	10%
CCCCn1c2ccc(F)cc2c2nnc(SCCN(CC)CC)nc21	21µM*	/	26µM*	/	-27%	/
C/C(=N\NC(=O)c1ccc2c(c1)OCO2)c1cccnc1	-2%	?	7%	?	-27%	-23%
Cc1ccc(CN2C(=O)NC3(CCCN(C(=O)c4cc(F)ccc4F)C3)C2=O)cc1 (configuration not stated)	/	/	/	/	5%	/
COc1ccc(Nc2nc(Nc3ccc(C)c(C)c3)nc3nccnc23)cc1	/	/	/	/	-18%	/
Cc1ccc(S(=O)(=O)N(Cc2cc3ccccc3[nH]c2=O)c2cccc(C)c2)cc1	10µM*	-16%	7.3µM*	-4%	1%	-4%
COc1ccc(Nc2nc(-c3c[nH]c4ccccc34)cs2)cc1	-12%	-21%	-23%	?	?	-7%
O=C(CCc1ncc(-c2ccccc2)o1)NC1CCS(=O)(=O)C1 (configuration not stated)	/	/	/	/	33%	/
O=C(NC(=S)Nc1ccc(N2CCOCC2)cc1)c1ccc(Cl)cc1	-14%	4µM*	-9%	3%	-10%	7.1µM*
O=C(O)C(c1c[nH]c2ccccc12)N1CCN(Cc2ccc(Cl)cc2Cl)CC1 (configuration not stated)	/	/	/	/	-5%	/
c1ccc(-c2csc(Nc3nc(N4CCOCC4)nc(N4CCOCC4)n3)n2)cc1	?	2%	10µM*	5.8µM*	0%	-14%
CNC(=O)CC1C(=O)NCCN1C(=O)c1cc(COc2ccccc2)[nH]n1 (configuration not stated)	/	/	/	/	31%	/
CCN(CC)S(=O)(=O)c1ccc2oc(C(=O)NC3CCCc4ccccc43)c(C)c2c1 (configuration not stated)	15µM*	34%	10µM*	?	-10%	-3%
Cc1ccccc1NC(=O)c1ccccn1	?	2%	0%	?	-2%	29%
SMILES	DT40 TDP1 CPT	RORgamma inh	DT40 TDP1 no CPT	ELG1 DNA repair	ALOX12 inh	VP16 counter
Cc1ccc(OCC(O)CN2CCN(c3ccc(C(F)(F)F)cn3)CC2)cc1 (configuration not stated)	/	/	/	/	-1%	/
CCN1c2cc(C(=O)Nc3ccc(C)cc3Cl)ccc2C(=O)N2CCCCCC21 (configuration not stated)	/	/	/	/	-15%	/
COc1ccccc1NC(=S)N1CCN(c2nc(-c3ccccc3)cs2)CC1	18µM*	14µM*	16µM*	-8%	-5%	?
Cc1ccccc1C(=O)N/N=C/c1ccncc1	8%	-5%	-1%	8%	8%	0%
Cc1ccc(Oc2ccc(NS(=O)(=O)c3cccc(C(=O)O)c3)cc2)cc1	-3%	/	7.3µM*	0%	-3%	/
C=CC[C@@H](Cc1ccc(F)cc1)C(=O)OC[C@@H]1CCCN1C(=O)[C@H](CC=C)CC(=O)N(CCO)Cc1ccccc1	?	/	18µM*	?	69%	/
O=C(Cn1cc(SCc2ccccc2Cl)c2ccccc21)N1CCOCC1	?	39%	?	?	-27%	27%
CCC(Cc1ccccc1)NC(=O)c1ccc2nc(N3CCC(C)CC3)sc2c1 (configuration not stated)	21µM*	/	10µM*	/	0%	/
Cc1cc(C)cc(-n2nnnc2SCc2nc3ccsc3c(=O)[nH]2)c1	/	/	/	/	5%	/
CCC(C)n1ncn(-c2ccc(N3CCN(c4ccc(OCC5COC(Cn6cncn6)(c6ccc(Cl)cc6Cl)O5)cc4)CC3)cc2)c1=O (configuration not stated)	2.6µM*	-20%	2.3µM*	/	-4%	-4%
CCn1c(=N)c(S(=O)(=O)c2ccc(C)cc2)cc2c(=O)n3ccccc3nc21	/	-10%	/	-2%	?	-5%
COc1cccc(NC(=O)CN(C)CC(=O)Nc2c(C)cccc2C)c1	/	/	/	/	-4%	/
COc1cccc(-c2ccc3c(c2)N(Cc2cccc(F)c2)C(=O)C(C)S3)c1 (configuration not stated)	?	/	?	/	1%	/
Cc1ccc(-c2nc(CSCC(=O)Nc3cc(C)on3)c(C)o2)cc1	-15%	?	-29%	?	6%[57.4 µM]	6.3µM*
COc1cc(OC)c2ccc(=O)oc2c1C(CCN1CCN(c2ccccc2)CC1)c1ccc(N(C)C)cc1 (configuration not stated)	15µM*	-19%	?	14%	-10%	-10%
CC1(C(=O)OCC(=O)c2ccc(Br)cc2)CC1(Cl)Cl (configuration not stated)	/	/	/	/	-39%	/
CCC(=O)c1cn(CC(=O)Nc2ccccc2F)c2ccccc12	-1%	6%[1.91 µM]	-16%	-2%	0%	3%
COc1ccc(-c2nc3cnc(N4CCN(C)CC4)nc3n(CCC#N)c2=O)cc1	-24%	0%	23µM*	/	?	1%
CCc1nnc([C@@H]2CC(F)(F)CN2C(=O)CCn2cc(C)cn2)o1	/	/	/	/	5%	/
O=C(Nc1ccccc1Cl)c1cc(C2CCCCN2C(=O)c2ccccc2)on1 (configuration not stated)	29µM*	/	?	/	13%	/
CNC(=O)c1cccc(NC(=O)C(C)c2ccc3cc(OC)ccc3c2)c1 (configuration not stated)	?	7%	?	0%	-43%	7%

Screens deposited in PubChem by National Center for Advancing Translational Sciences (NCATS).
